# Test results taken from PubChem BioAssay.
# Activity calls are given as the source filed them. Unless noted, how the calls were made is not given here.
# Legend:
# [1] = system: XIP peptide (Xip251-270) binding; assay: small-molecule binders of XIP peptide, primary screen, biochemical, small-molecule microarray, fluorescence 635/667 nm, 0.1 µg/mL protein (AID 1182); settings: fluorescent protein binding, 635 nm, higher = more signal, called active from +8 up or from −8 down
# [2] = system: XIP peptide (Xip251-270); assay: small-molecule binders of XIP peptide, primary screen, biochemical, small-molecule microarray, fluorescence 635/667 nm, 0.5 µg/mL protein (AID 1183); settings: small-molecule microarray binding, fluorescence 635 nm; higher = more signal
# [3] = Plasmodium falciparum growth inhibition, primary screen, strain 3D7, DAPI fluorescence, 100 nL (AID 1184);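 further: parasites grown inside human red blood cells in medium with human serum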; settings: P. falciparum 3D7 growth, 3 d, higher = more signal
# [4] = biological target: Homeobox protein Hox-A13 (Mus musculus) (UniProt Q62424); assay: inhibitors of HoxA13-DNA binding, primary screen, biochemical, fluorescence polarization, labeled oligonucleotide (AID 1185); settings: 15 min, higher = more signal, called active from +8 up or from −8 down
# [5] = inhibitors of hydroxyurea-induced Chk1 phosphorylation, primary screen, imaging, HeLa, phospho-Chk1 antibody, percent positive cells (AID 1186); settings: hydroxyurea-induced phospho-Chk1 immunofluorescence imaging, higher = more signal
# [6] = inhibitors of hydroxyurea-induced Chk1 phosphorylation, primary screen, imaging, HeLa, phospho-Chk1 nuclear intensity (AID 1187); settings: hydroxyurea-induced phospho-Chk1 immunofluorescence imaging, higher = more signal
# Sequence of Homeobox protein Hox-A13 (Mus musculus) (Q62424 whole entry, looked up): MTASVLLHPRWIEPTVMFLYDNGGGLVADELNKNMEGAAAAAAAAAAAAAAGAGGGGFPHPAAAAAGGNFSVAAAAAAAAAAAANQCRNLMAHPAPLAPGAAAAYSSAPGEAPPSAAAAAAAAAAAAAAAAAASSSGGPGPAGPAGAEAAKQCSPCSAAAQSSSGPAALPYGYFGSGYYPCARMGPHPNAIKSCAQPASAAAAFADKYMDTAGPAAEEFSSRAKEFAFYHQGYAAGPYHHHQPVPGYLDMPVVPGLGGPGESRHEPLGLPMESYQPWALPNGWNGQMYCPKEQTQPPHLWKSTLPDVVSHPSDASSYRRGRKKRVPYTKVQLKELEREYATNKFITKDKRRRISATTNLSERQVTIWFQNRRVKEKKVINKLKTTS
Structure (SMILES),composite z-score [1],composite z-score [2],z-score [3],z-score [4],z-score [5],z-score [6]
NCCCCCNC(=O)[C@H]1C[C@H]2C(=O)N[C@@H](Cc3ccccc3)C(=O)N2[C@H]1c1ccc(O)cc1,1.46 (inactive),0.75,-0.236,-3.78 (inactive),1.01 (inactive),0.921 (inactive)
O=C1O[C@H](c2ccccc2)[C@H](c2ccccc2)N2[C@H]1[C@@H](C(=O)N1CCCCCCC1)[C@]1(C(=O)Nc3ccc(C#CC4(O)CCCCCC4)cc31)[C@H]2c1ccc(O)cc1,1.81 (inactive),0.466,-0.372,1.68 (inactive),-0.216 (inactive),-1.07 (inactive)
COC(=O)[C@@]1(Cc2ccc(OC)cc2)[C@H]2c3cc(C(=O)N4CCCC4)n(Cc4cc(C)n(C)n4)c3C[C@H]2CN1C(=O)c1ccccc1,1.26 (inactive),0.528,-1.44,-4.85 (inactive),-0.6 (inactive),-0.279 (inactive)
COCCOC(=O)N1C(=O)[C@@]2(c3cc(C#Cc4ccc(OC)cc4)ccc31)[C@H](C(=O)NC[C@H](O)c1ccccc1)[C@H]1C(=O)O[C@H](c3ccccc3)[C@H](c3ccccc3)N1[C@@H]2c1ccc(OCCO)cc1,0.271 (inactive),0.591,-2.17,1.56 (inactive),0.0092 (inactive),0.117 (inactive)
O=C1C2C=CC(C(O)c3cccc(O)c3)N(Nc3ccccc3)C2C(=O)N1c1ccccc1 (stereo unspecified),-0.234 (inactive),0.214,-0.267,-1.18 (inactive),0.293 (inactive),0.126 (inactive)
COCC(=C=CC[C@H](O)c1cccc(OCCO)c1)C[C@H](O)COCc1ccccc1,0.196 (inactive),-0.524,-1.88,-3.95 (inactive),-0.0978 (inactive),0.443 (inactive)
C=CCC(OC(C)=O)[C@@H]1[C@@H](N(Cc2ccc(-c3cccc(C(F)(F)F)c3)o2)C(=O)c2ccc(C)cc2)c2cc(OCCCO)ccc2N1C(=O)Cc1ccc(OC)cc1 (stereo partly specified),-0.635 (inactive),-0.0047,-0.549,-0.791 (inactive),-0.159 (inactive),0.0947 (inactive)
O=c1cccc(-c2ccco2)o1,-0.103 (inactive),0.337,2.05,-1.92 (inactive),0.0593 (inactive),-0.106 (inactive)
Cc1c(NC(=O)/C(C#N)=C/c2ccccc2Cl)c(=O)n(-c2ccccc2)n1C,-0.0708 (inactive),0.808,0.419,-1.68 (inactive),-0.0018 (inactive),0.281 (inactive)
C=C(/C(=C/C[C@H](OC(=O)c1ccncc1)c1ccccc1OCCO)c1cnc2ccccc2c1)C(C)C,-0.0266 (inactive),0.615,-2.96,-4.2 (inactive),0.39 (inactive),0.0188 (inactive)
COC(=O)[C@@]1(Cc2ccccc2CN=[N+]=[N-])N=C(c2ccc(OCCCO)cc2)O[C@H]1c1ccccc1,2.54 (inactive),0.766,-2.34,-4.51 (inactive),0.022 (inactive),0.55 (inactive)
COCCCNC(=O)[C@@H]1c2ccccc2C(=O)N(C2Cc3ccccc3C2)[C@H]1c1ccc(CO)cc1,-0.295 (inactive),0.583,-0.804,-2.44 (inactive),-0.533 (inactive),-0.726 (inactive)
CCOC(=O)C1=CC[C@@H](c2ccccc2)N(S(=O)(=O)c2ccc(C)cc2)[C@H]1C=Cc1ccccc1,0.0537 (inactive),0.749,-2.01,1.66 (inactive),-0.511 (inactive),-0.645 (inactive)
Cc1cccc([C@H]2C[C@H]3C(Br)=C[C@@H]2C(=O)[C@]32CO2)c1,-0.409 (inactive),-0.848,-0.528,-1.65 (inactive),0.139 (inactive),-0.0027 (inactive)
COc1cc2c(cc1O)C(c1cccs1)N(Cc1sc3ccccc3c1Cl)CC2 (stereo unspecified),0.791 (inactive),0.867,-1.66,-1.54 (inactive),0.326 (inactive),0.638 (inactive)
C=CCC(OC(C)=O)[C@@H]1[C@@H](N(Cc2ccc(-c3ccccc3)cc2)C(=O)c2ccc(C)cc2)c2cc(OCCCO)ccc2N1C(=O)Cc1ccc2ccccc2c1 (stereo partly specified),0.254 (inactive),0.0529,-0.481,-1.28 (inactive),-0.816 (inactive),-0.488 (inactive)
